Common to all, as to assay: PBM; 200 nM protein, PBS
Common to all, as to details: dsDNA, one strand shown

Assay [1] addresses HOXB9 (Homo sapiens, UniProt P17482 171-250, T197M).
The target in assay [2] is HOXC9 (Homo sapiens, UniProt P31274 178-260, K195R).
The target in assay [3] is HOXC10 (Homo sapiens, UniProt Q9NYD6 254-340).
The target of assay [4] is HOXB9 (Homo sapiens, UniProt P17482 171-250).
The target in assay [5] is HOXC9 (Homo sapiens, UniProt P31274 178-260).
The target of assay [6] is HOXD13 (Homo sapiens, UniProt P35453 263-343, T313R).
Assay [7] deals with HOXC9 (Homo sapiens, UniProt P31274 178-260, R193K).
For assay [8], the target named is HOXD13 (Homo sapiens, UniProt P35453 263-343).
Assay [9] addresses HOXC10 (Homo sapiens, UniProt Q9NYD6 254-340, K271E).
The target in assay [10] is HOXD13 (Homo sapiens, UniProt P35453 263-343, T313A).
Assay [11] concerns the target HOXB9 (Homo sapiens, UniProt P17482 171-250, R186Q).
Assay [12] concerns the target HOXC9 (Homo sapiens, UniProt P31274 178-260, R222W).
Assay [13] concerns the target MSX2 (Homo sapiens, UniProt P35548 130-214).
In assay [14] the target is MSX2 (Homo sapiens, UniProt P35548 130-214, F161Y).
MSX2 (Homo sapiens, UniProt P35548 130-214, F161Y), sequence (P35548 130-214 F161Y): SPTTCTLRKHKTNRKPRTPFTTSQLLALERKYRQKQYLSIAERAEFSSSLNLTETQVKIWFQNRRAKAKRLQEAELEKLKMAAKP

HOXB9 (Homo sapiens, UniProt P17482 171-250, T197M), sequence (P17482 171-250 T197M): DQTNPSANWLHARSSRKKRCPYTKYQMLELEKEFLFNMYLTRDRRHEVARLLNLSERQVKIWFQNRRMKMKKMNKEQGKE
HOXB9 (Homo sapiens, UniProt P17482 171-250, R186Q), sequence (P17482 171-250 R186Q): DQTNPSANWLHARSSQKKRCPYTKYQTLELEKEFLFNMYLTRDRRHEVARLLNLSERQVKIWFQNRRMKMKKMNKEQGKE
HOXC9 (Homo sapiens, UniProt P31274 178-260, R222W), sequence (P31274 178-260 R222W): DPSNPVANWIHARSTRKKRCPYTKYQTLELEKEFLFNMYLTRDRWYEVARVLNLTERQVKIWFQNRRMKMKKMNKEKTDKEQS
HOXC10 (Homo sapiens, UniProt Q9NYD6 254-340), sequence (Q9NYD6 254-340): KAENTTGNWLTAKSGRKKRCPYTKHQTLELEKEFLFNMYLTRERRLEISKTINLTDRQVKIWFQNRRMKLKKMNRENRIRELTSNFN
HOXC10 (Homo sapiens, UniProt Q9NYD6 254-340, K271E), sequence (Q9NYD6 254-340 K271E): as the sequence (Q9NYD6 254-340) above, with K18E counted along it
HOXC9 (Homo sapiens, UniProt P31274 178-260), sequence (P31274 178-260): as the sequence (P31274 178-260 R222W) above, with W45R counted along it
HOXD13 (Homo sapiens, UniProt P35453 263-343, T313R), sequence (P35453 263-343 T313R): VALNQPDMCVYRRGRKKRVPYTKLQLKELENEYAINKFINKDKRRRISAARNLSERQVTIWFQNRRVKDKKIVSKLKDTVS
HOXD13 (Homo sapiens, UniProt P35453 263-343, T313A), sequence (P35453 263-343 T313A): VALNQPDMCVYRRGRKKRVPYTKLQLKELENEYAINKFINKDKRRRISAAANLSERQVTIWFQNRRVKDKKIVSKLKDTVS
HOXC9 (Homo sapiens, UniProt P31274 178-260, R193K), sequence (P31274 178-260 R193K): as the sequence (P31274 178-260 R222W) above, with R16K, W45R counted along it
HOXC9 (Homo sapiens, UniProt P31274 178-260, K195R), sequence (P31274 178-260 K195R): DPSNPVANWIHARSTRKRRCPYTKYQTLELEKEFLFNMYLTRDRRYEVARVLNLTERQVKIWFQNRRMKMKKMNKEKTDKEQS
HOXD13 (Homo sapiens, UniProt P35453 263-343), sequence (P35453 263-343): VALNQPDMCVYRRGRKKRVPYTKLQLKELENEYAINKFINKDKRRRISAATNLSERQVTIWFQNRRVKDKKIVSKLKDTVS
HOXB9 (Homo sapiens, UniProt P17482 171-250), sequence (P17482 171-250): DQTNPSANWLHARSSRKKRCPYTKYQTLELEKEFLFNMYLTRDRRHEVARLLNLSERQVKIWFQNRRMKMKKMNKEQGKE
MSX2 (Homo sapiens, UniProt P35548 130-214), sequence (P35548 130-214): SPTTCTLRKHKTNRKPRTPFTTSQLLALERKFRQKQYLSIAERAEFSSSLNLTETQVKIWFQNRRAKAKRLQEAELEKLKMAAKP

TCATAAAA: the binding signal with HOXB9 [1] was 9.93 upbm affinity estimate (log intensity, higher = more binding, comparable within an allelic series); with HOXC9 [2], 13 upbm affinity estimate (log intensity, higher = more binding, comparable within an allelic series); with HOXC10 [3], 12.8 upbm affinity estimate (log intensity, higher = more binding, comparable within an allelic series); in the assay with HOXB9 [4], 12.4 upbm affinity estimate (log intensity, higher = more binding, comparable within an allelic series); with HOXC9 [5], 13.1 upbm affinity estimate (log intensity, higher = more binding, comparable within an allelic series); in the assay with HOXD13 [6] it was 11 upbm affinity estimate (log intensity, higher = more binding, comparable within an allelic series). Besides, the binding signal with HOXC9 [7] was 12.9 upbm affinity estimate (log intensity, higher = more binding, comparable within an allelic series); with HOXD13 [8], 12.2 upbm affinity estimate (log intensity, higher = more binding, comparable within an allelic series); with HOXC10 [9], 12.3 upbm affinity estimate (log intensity, higher = more binding, comparable within an allelic series); with HOXD13 [10], 11.9 upbm affinity estimate (log intensity, higher = more binding, comparable within an allelic series); in the assay with HOXB9 [11] it was 12.1 upbm affinity estimate (log intensity, higher = more binding, comparable within an allelic series); with HOXC9 [12], 11.3 upbm affinity estimate (log intensity, higher = more binding, comparable within an allelic series).
Turning to CTCATAAA, the binding signal is 9.59 upbm affinity estimate (log intensity, higher = more binding, comparable within an allelic series) with HOXB9 [1]; 12.6 upbm affinity estimate (log intensity, higher = more binding, comparable within an allelic series) with HOXC9 [2]; 12.4 upbm affinity estimate (log intensity, higher = more binding, comparable within an allelic series) with HOXC10 [3]; 11.9 upbm affinity estimate (log intensity, higher = more binding, comparable within an allelic series) with HOXB9 [4]; 12.8 upbm affinity estimate (log intensity, higher = more binding, comparable within an allelic series) in the assay with HOXC9 [5]; 11.2 upbm affinity estimate (log intensity, higher = more binding, comparable within an allelic series) with HOXD13 [6]. Moreover, the binding signal is 12.6 upbm affinity estimate (log intensity, higher = more binding, comparable within an allelic series) with HOXC9 [7]; 12.5 upbm affinity estimate (log intensity, higher = more binding, comparable within an allelic series) with HOXD13 [8]; 11.8 upbm affinity estimate (log intensity, higher = more binding, comparable within an allelic series) with HOXC10 [9]; 12.2 upbm affinity estimate (log intensity, higher = more binding, comparable within an allelic series) with HOXD13 [10]; 11.5 upbm affinity estimate (log intensity, higher = more binding, comparable within an allelic series) with HOXB9 [11]; 11.1 upbm affinity estimate (log intensity, higher = more binding, comparable within an allelic series) with HOXC9 [12].
As for CTCGTAAA, the binding signal is 9.72 upbm affinity estimate (log intensity, higher = more binding, comparable within an allelic series) with HOXB9 [1]; 12.6 upbm affinity estimate (log intensity, higher = more binding, comparable within an allelic series) in the assay with HOXC9 [2]; 12.6 upbm affinity estimate (log intensity, higher = more binding, comparable within an allelic series) with HOXC10 [3]; 12 upbm affinity estimate (log intensity, higher = more binding, comparable within an allelic series) in the assay with HOXB9 [4]; 12.9 upbm affinity estimate (log intensity, higher = more binding, comparable within an allelic series) in the assay with HOXC9 [5]; 11.3 upbm affinity estimate (log intensity, higher = more binding, comparable within an allelic series) with HOXD13 [6]. In addition, the binding signal in the assay with HOXC9 [7] is 12.7 upbm affinity estimate (log intensity, higher = more binding, comparable within an allelic series); with HOXD13 [8], 12.7 upbm affinity estimate (log intensity, higher = more binding, comparable within an allelic series); with HOXC10 [9] it was 11.9 upbm affinity estimate (log intensity, higher = more binding, comparable within an allelic series); with HOXD13 [10] it was 12.6 upbm affinity estimate (log intensity, higher = more binding, comparable within an allelic series); in the assay with HOXB9 [11] it was 11.4 upbm affinity estimate (log intensity, higher = more binding, comparable within an allelic series); with HOXC9 [12] it was 11.1 upbm affinity estimate (log intensity, higher = more binding, comparable within an allelic series).
For the sequence TCGTTAAA, the binding signal is 9.96 upbm affinity estimate (log intensity, higher = more binding, comparable within an allelic series) with HOXB9 [1]; 12.5 upbm affinity estimate (log intensity, higher = more binding, comparable within an allelic series) with HOXC9 [2]; 12.4 upbm affinity estimate (log intensity, higher = more binding, comparable within an allelic series) in the assay with HOXC10 [3]; 11.7 upbm affinity estimate (log intensity, higher = more binding, comparable within an allelic series) with HOXB9 [4]; 12.7 upbm affinity estimate (log intensity, higher = more binding, comparable within an allelic series) with HOXC9 [5]; 10.8 upbm affinity estimate (log intensity, higher = more binding, comparable within an allelic series) in the assay with HOXD13 [6]. Further, the binding signal was 12.4 upbm affinity estimate (log intensity, higher = more binding, comparable within an allelic series) with HOXC9 [7]; 12 upbm affinity estimate (log intensity, higher = more binding, comparable within an allelic series) in the assay with HOXD13 [8]; 12.1 upbm affinity estimate (log intensity, higher = more binding, comparable within an allelic series) in the assay with HOXC10 [9]; 11.7 upbm affinity estimate (log intensity, higher = more binding, comparable within an allelic series) with HOXD13 [10]; 11.3 upbm affinity estimate (log intensity, higher = more binding, comparable within an allelic series) with HOXB9 [11]; 10.9 upbm affinity estimate (log intensity, higher = more binding, comparable within an allelic series) with HOXC9 [12].
Turning to ACATAAAA, the binding signal in the assay with HOXB9 [1] was 9.85 upbm affinity estimate (log intensity, higher = more binding, comparable within an allelic series); with HOXC9 [2], 12.8 upbm affinity estimate (log intensity, higher = more binding, comparable within an allelic series); with HOXC10 [3], 12.5 upbm affinity estimate (log intensity, higher = more binding, comparable within an allelic series); with HOXB9 [4] it was 12.3 upbm affinity estimate (log intensity, higher = more binding, comparable within an allelic series); with HOXC9 [5], 13 upbm affinity estimate (log intensity, higher = more binding, comparable within an allelic series); with HOXC9 [7], 12.9 upbm affinity estimate (log intensity, higher = more binding, comparable within an allelic series). Also, the binding signal with HOXC10 [9] is 12 upbm affinity estimate (log intensity, higher = more binding, comparable within an allelic series); with MSX2 [13], 11.3 upbm affinity estimate (log intensity, higher = more binding, comparable within an allelic series); with HOXB9 [11], 12 upbm affinity estimate (log intensity, higher = more binding, comparable within an allelic series); in the assay with HOXC9 [12] it was 11.3 upbm affinity estimate (log intensity, higher = more binding, comparable within an allelic series); with MSX2 [14], 11.1 upbm affinity estimate (log intensity, higher = more binding, comparable within an allelic series).

For the origin of these results see article PMC11006913.
